# In PubChem BioAssay AID686928 (Broad Institute, 2013):
# Measured potencies and affinities stand elsewhere. The source made the active and inactive calls. No rule for the calls is given here.
# Experiment: HeLa cell cytotoxicity, dose response, cytotoxicity control, 24 h, plate reader, dry powder (AID 686928)
# Conditions: series mostly up to 50 µM
row,Compound,outcome
1,CCCCCCCCCC(=O)C(O)CC (configuration not stated),inactive
2,CCn1nnnc1N,inactive
